Measured values: the supplement of paper PMC9023506
Where a name gives a salt, the structure may show the parent alone.

system: Danio rerio larvae (5 dpf); assay: excitability to 1-s acoustic pulses, difference vs DMSO (percentage points (treated minus DMSO)); higher = more of the behaviour than the DMSO vehicle control; settings: 10 µM; exposure time: 3 h pre-incubation + 3 h imaging
Method: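 5-dpf wild-type zebrafish larvae were imaged in 96-well plates. They were treated with 190 Tocris FDA-approved drugs at 10 µM (1 µl/ml DMSO) for 3 h before and 3 h during imaging at 28.5 °C, 48 larvae per drug. Automated image analysis gave % time moving and optomotor responses. Values are drug group mean minus DMSO vehicle mean (n=844), in percentage points, for 10 behaviours.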

SMILES | excitability to 1-s acoustic pulses
Cc1cccc(C)c1OCC(C)N (stereo not given) [Mexiletine hydrochloride] | 1.36
NC(=O)c1ncn([C@@H]2O[C@H](CO)[C@@H](O)[C@H]2O)n1 [Ribavirin] | -0.206
Cn1cnc([N+](=O)[O-])c1Sc1ncnc2[nH]cnc12 [Azathioprine] | -0.039
CC#C[C@]1(O)CC[C@H]2[C@@H]3CCC4=CC(=O)CCC4=C3[C@@H](c3ccc(N(C)C)cc3)C[C@@]21C [Mifepristone] | 5.32
Brc1c(NC2=NCCN2)ccc2nccnc12 | 7.01
COc1ccc(C[C@@H](C)NC[C@H](O)c2ccc(O)c(NC=O)c2)cc1 [Arformoterol tartrate] | 5.34
CN(C)CC/C=C1/c2ccccc2COc2ccc(CC(=O)O)cc21 [Olopatadine hydrochloride] | 3.92
C/C(O)=C(\C#N)C(=O)Nc1ccc(C(F)(F)F)cc1 [Teriflunomide] | 10.6
COc1cc2ncnc(Nc3ccc(F)c(Cl)c3)c2cc1OCCCN1CCOCC1 [Iressa] | 18
COc1ccccc1OCC(O)CN1CCN(CC(=O)Nc2c(C)cccc2C)CC1 (stereo not given) [Ranolazine dihydrochloride] | 1.94
CC(C)Nc1cccnc1N1CCN(C(=O)c2cc3cc(NS(C)(=O)=O)ccc3[nH]2)CC1 [Delavirdine mesylate] | 0.884
C#CCN[C@@H]1CCc2ccccc21 [Rasagiline mesylate] | -3.66
O=C(O)C[C@H](O)C[C@H](O)/C=C/c1c(C2CC2)nc2ccccc2c1-c1ccc(F)cc1 [Pitavastatin calcium] | 0.628
COC(=O)C1=C(C)NC(C)=C(C(=O)OC(C)C)C1c1cccc2nonc12 (stereo not given) [Isradipine] | 19.8
CCCN(CCc1cccs1)[C@H]1CCc2c(O)cccc2C1 [Rotigotine hydrochloride] | 31.3
CS(=O)(=O)CCNCc1ccc(-c2ccc3ncnc(Nc4ccc(OCc5cccc(F)c5)c(Cl)c4)c3c2)o1 [Lapatinib] | 14.5
CCOc1nc2cccc(C(=O)O)c2n1Cc1ccc(-c2ccccc2-c2nnn[nH]2)cc1 [Candesartan] | -3.51
C=C1[C@H](CO)[C@@H](O)C[C@@H]1n1cnc2c(=O)[nH]c(N)nc21 [Entecavir] | -3.18
COC(c1ccccc1)(c1ccccc1)[C@H](Oc1nc(C)cc(C)n1)C(=O)O [Ambrisentan] | -1.87
CCCCCCCN(CC)CCCC(O)c1ccc(NS(C)(=O)=O)cc1 (stereo not given) [Ibutilide hemifumarate] | 12.9

SMILES | excitability to 1-s acoustic pulses
CC(CCc1ccc(O)cc1)NCCc1ccc(O)c(O)c1 (stereo not given) [Dobutamine hydrochloride] | 5.75
CCCC1O[C@@H]2C[C@H]3[C@@H]4CCC5=CC(=O)C=C[C@]5(C)[C@H]4[C@@H](O)C[C@]3(C)[C@]2(C(=O)CO)O1 (stereo not given in full) [Budesonide] | -1.66
CC(=O)Oc1cc2c(s1)CCN(C(C(=O)C1CC1)c1ccccc1F)C2 (stereo not given) [Prasugrel] | 5.57
CC(C)[C@H]1CC[C@H](C(=O)N[C@H](Cc2ccccc2)C(=O)O)CC1 [Nateglinide] | 1.64
NS(=O)(=O)c1cc2c(cc1Cl)NC(C1CC3C=CC1C3)NS2(=O)=O (stereo not given) [Cyclothiazide] | 0.586
C[C@]12CC[C@@H]3c4ccc(O)cc4C[C@@H](CCCCCCCCC[S+]([O-])CCCC(F)(F)C(F)(F)F)[C@H]3[C@@H]1CC[C@@H]2O (stereo not given in full) | 2.14
O=C(O[C@@H]1C[C@@H]2C[C@H]3C[C@H](C1)N2CC3=O)c1c[nH]c2ccccc12 [Dolasetron mesylate] | 9.61
CN(C)CCc1c[nH]c2ccc(C[C@H]3COC(=O)N3)cc12 [Zolmitriptan] | 3.25
CCOC(=O)c1ncn2c1CN(C)C(=O)c1cc(F)ccc1-2 [Flumazenil] | 2.56
COc1cc(Nc2c(C#N)cnc3cc(OCCCN4CCN(C)CC4)c(OC)cc23)c(Cl)cc1Cl [Bosutinib] | 6.48
Cn1nnc2c(C(N)=O)ncn2c1=O [Temozolomide] | -2.39
CCN(Cc1ccncc1)C(=O)C(CO)c1ccccc1 (stereo not given) [Tropicamide] | 0.232
Clc1ccccc1C(c1ccccc1)(c1ccccc1)n1ccnc1 [Clotrimazole] | 14
CCCCCCCCc1ccc(CCC(N)(CO)CO)cc1 | 14.4
CNCc1ccc(-c2[nH]c3cc(F)cc4c3c2CCNC4=O)cc1 [Rucaparib camsylate] | 12.5
CCOC(=O)C1=C(COCCN)NC(C)=C(C(=O)OC)C1c1ccccc1Cl (stereo not given) [Amlodipine besylate] | -1.57
CCOc1ccccc1OCCN[C@H](C)Cc1ccc(OC)c(S(N)(=O)=O)c1 [Tamsulosin hydrochloride] | 14.9
CC(C)OC(=O)C(C)(C)Oc1ccc(C(=O)c2ccc(Cl)cc2)cc1 [Fenofibrate] | 4.84
CC(C)c1ccc2oc3nc(N)c(C(=O)O)cc3c(=O)c2c1 [Amlexanox] | 6.32
COc1ccccc1Oc1c(NS(=O)(=O)c2ccc(C(C)(C)C)cc2)nc(-c2ncccn2)nc1OCCO [Bosentan] | -1.1
